Measurements reported in PubChem BioAssay (NCI).
Compounds without any hit were thinned out: in the full panel of roughly 83,000, 20% have a hit.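 Growth was measured after 48 h exposure to one concentration of compound in 96-well plates. Values under 10 count as active.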 The source made the active and inactive calls.

Key:
Test in all cases: NCI-60 one-dose screen, 48 h (100 = growth as untreated, 0 = no growth, -100 = all killed)
Details in all cases: 10 µM
SK-MEL-2 melanoma = system: SK-MEL-2 melanoma
EKVX NSCLC = system: EKVX NSCLC
SN12C renal = system: SN12C renal
UO-31 renal = system: UO-31 renal
TK-10 renal = system: TK-10 renal
ACHN renal = system: ACHN renal
CAKI-1 renal = system: CAKI-1 renal
A498 renal = system: A498 renal
CCRF-CEM leukemia = system: CCRF-CEM leukemia
RPMI-8226 leukemia = system: RPMI-8226 leukemia
OVCAR-8 ovarian = system: OVCAR-8 ovarian
OVCAR-5 ovarian = system: OVCAR-5 ovarian
OVCAR-4 ovarian = system: OVCAR-4 ovarian
SK-OV-3 ovarian = system: SK-OV-3 ovarian
IGROV1 ovarian = system: IGROV1 ovarian
OVCAR-3 ovarian = system: OVCAR-3 ovarian
HS 578T breast = system: HS 578T breast
NCI/ADR-RES ovarian = system: NCI/ADR-RES ovarian

Measured: growth

O=S(=O)(c1ccc(Cl)cc1)c1nc(-c2ccccc2)oc1S(=O)(=O)c1ccc(Cl)cc1
inactive: SK-MEL-2 melanoma 96.7% | EKVX NSCLC 92.1% | SN12C renal 89.5% | UO-31 renal 64.4% | TK-10 renal 97.8% | ACHN renal 91.9% | CAKI-1 renal 85.8% | A498 renal 122% | RPMI-8226 leukemia 36.3% | OVCAR-8 ovarian 81.5% | OVCAR-5 ovarian 101% | OVCAR-4 ovarian 92.8% | SK-OV-3 ovarian 94% | IGROV1 ovarian 91.7% | OVCAR-3 ovarian 89.1% | HS 578T breast 87.4% | NCI/ADR-RES ovarian 81.2%
active: CCRF-CEM leukemia -28.1%

CC(=C(c1ccc(OCCCN(C)C)cc1)c1ccc(OCCCN(C)C)cc1)c1ccccc1
active: SK-MEL-2 melanoma -86.5% | EKVX NSCLC -96.1% | SN12C renal -96.8% | UO-31 renal -99.9% | TK-10 renal -92% | ACHN renal -99.2% | CAKI-1 renal -100% | A498 renal -86.4% | CCRF-CEM leukemia -65.9% | RPMI-8226 leukemia -54.4% | OVCAR-8 ovarian -72.7% | OVCAR-5 ovarian -98.5% | OVCAR-4 ovarian -96.9% | SK-OV-3 ovarian -90.3% | IGROV1 ovarian -95% | OVCAR-3 ovarian -93.6% | HS 578T breast -71.2% | NCI/ADR-RES ovarian -98.1%

C=C(C)[C@@H]1CC[C@]2(C(=O)OC)CC[C@]3(C)[C@H](CC[C@@H]4[C@@]5(C)CC[C@H](N)C(C)(C)[C@@H]5CC[C@]43C)[C@@H]12
active: SK-MEL-2 melanoma -75.3% | EKVX NSCLC -95.7% | SN12C renal -92.8% | UO-31 renal -100% | TK-10 renal -87.8% | ACHN renal -100% | CAKI-1 renal -99.9% | A498 renal -91.6% | CCRF-CEM leukemia -52.3% | RPMI-8226 leukemia -30.7% | OVCAR-8 ovarian -77.4% | OVCAR-5 ovarian -100% | OVCAR-4 ovarian -93.1% | SK-OV-3 ovarian -54.8% | IGROV1 ovarian -95.8% | OVCAR-3 ovarian -78.1% | HS 578T breast -59.3% | NCI/ADR-RES ovarian -83%

CN1CCN(c2ccc(Nc3nc(NCCNC(=O)c4ccc(C(F)(F)F)cc4)c4sccc4n3)cc2)CC1
active: SK-MEL-2 melanoma -41.9% | UO-31 renal 4.76% | CCRF-CEM leukemia -31.1% | RPMI-8226 leukemia -40.1% | OVCAR-4 ovarian -33.2% | HS 578T breast -8.08%
inactive: EKVX NSCLC 59.7% | SN12C renal 73.6% | TK-10 renal 12% | ACHN renal 10.7% | CAKI-1 renal 22.5% | A498 renal 69% | OVCAR-8 ovarian 21% | OVCAR-5 ovarian 42.3% | SK-OV-3 ovarian 77% | IGROV1 ovarian 65% | OVCAR-3 ovarian 27.8% | NCI/ADR-RES ovarian 38.5%

COc1ccc(-c2nc(S(=O)(=O)c3ccccc3)c(S(C)(=O)=O)o2)cc1
active: SN12C renal -63.7% | UO-31 renal -100% | TK-10 renal -99.3% | ACHN renal -100% | CAKI-1 renal -94.2% | CCRF-CEM leukemia -46.7% | RPMI-8226 leukemia -39.9% | OVCAR-8 ovarian -28.3% | OVCAR-5 ovarian -77.2% | OVCAR-4 ovarian -87% | NCI/ADR-RES ovarian 0.892%
inactive: SK-MEL-2 melanoma 69.7% | EKVX NSCLC 94.1% | A498 renal 113% | SK-OV-3 ovarian 97.9% | IGROV1 ovarian 77.2% | HS 578T breast 75.2%

CC1(C)CC[C@]2(C(=O)O)CC[C@]3(C)C(=CC[C@@H]4[C@@]5(C)C/C(=C/c6ccncc6)[C@H](O)C(C)(C)[C@@H]5CC[C@]43C)[C@@H]2C1
inactive: SK-MEL-2 melanoma 55.4% | EKVX NSCLC 30.1% | SN12C renal 55% | UO-31 renal 32.9% | TK-10 renal 46.9% | ACHN renal 25.7% | CAKI-1 renal 35.6% | A498 renal 65% | CCRF-CEM leukemia 21% | RPMI-8226 leukemia 19% | OVCAR-8 ovarian 44.5% | OVCAR-5 ovarian 67.6% | OVCAR-4 ovarian 42.6% | SK-OV-3 ovarian 65% | IGROV1 ovarian 49.1% | OVCAR-3 ovarian 40.9% | HS 578T breast 52.7% | NCI/ADR-RES ovarian 32.7%

CC(C)NC(=O)c1cc(-c2ccc(NC(=O)Nc3ccc(N4CCN(C)CC4)c(C(F)(F)F)c3)cc2)nc2cccnc12
active: SK-MEL-2 melanoma -81.9% | EKVX NSCLC -92.4% | SN12C renal -92.9% | UO-31 renal -97.4% | TK-10 renal -93.6% | ACHN renal -100% | CAKI-1 renal -93.6% | A498 renal -97.7% | CCRF-CEM leukemia -43.6% | RPMI-8226 leukemia -37.5% | OVCAR-8 ovarian -81.4% | OVCAR-5 ovarian -99.5% | OVCAR-4 ovarian -87.8% | SK-OV-3 ovarian -93.1% | IGROV1 ovarian -86.9% | OVCAR-3 ovarian -84.9% | HS 578T breast -42.1% | NCI/ADR-RES ovarian -61.7%

N#Cc1c(-c2ccc(F)cc2)nc(SCc2ccc(F)cc2)nc1N1CCOCC1
inactive: SK-MEL-2 melanoma 78.7% | EKVX NSCLC 60.1% | SN12C renal 72.9% | UO-31 renal 86% | TK-10 renal 77.6% | ACHN renal 46.7% | CAKI-1 renal 30.7% | A498 renal 71.9% | CCRF-CEM leukemia 87.1% | RPMI-8226 leukemia 92.7% | OVCAR-8 ovarian 54.8% | OVCAR-5 ovarian 83.1% | OVCAR-4 ovarian 60.5% | SK-OV-3 ovarian 39.6% | IGROV1 ovarian 90.9% | OVCAR-3 ovarian 75.2% | HS 578T breast 25.7% | NCI/ADR-RES ovarian 63.5%
